39 molecules from PubChem BioAssay (Tox21) can be followed below.

Unmarked numbers belong to inactive results. Records with an inconclusive call do not appear. Entries that show only a call come without a potency. The source made the active and inactive calls. Unless noted, calls come from the whole dose curve; as a rule, active = well fitted cell-killing curve with a large enough effect in the repeat runs; inconclusive = weak or mixed curves, or effect the other way; inactive = flat fitted curve, though single readings scatter.
Potency is the fitted concentration of half-maximal effect.

Gonadotropin-releasing hormone receptor (Homo sapiens), sequence (P30968 whole entry, looked up): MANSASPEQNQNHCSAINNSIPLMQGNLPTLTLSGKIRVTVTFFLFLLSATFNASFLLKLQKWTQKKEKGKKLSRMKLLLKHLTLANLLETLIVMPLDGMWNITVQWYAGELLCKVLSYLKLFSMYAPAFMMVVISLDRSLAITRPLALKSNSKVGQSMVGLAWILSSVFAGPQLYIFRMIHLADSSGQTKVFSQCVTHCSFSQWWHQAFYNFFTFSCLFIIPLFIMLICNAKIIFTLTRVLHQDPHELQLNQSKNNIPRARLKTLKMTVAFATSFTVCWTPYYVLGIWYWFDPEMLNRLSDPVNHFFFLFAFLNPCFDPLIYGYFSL

System in the first assay: not listed separately
Put plainly: Nuclear factor erythroid 2-related factor 2/antioxidant responsive element (Nrf2/ARE) small molecule agonists: qHTS cell viability counter screen in human keratinocytes (AID 1919968). Note: nearly all actives have a fitted effect of over 55% in size. Conditions: KeratinoSens HaCaT ARE cells viability, CellTiter-Fluor, 24 h; series mostly up to 92.4 µM. A digest of the protocol:
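KeratinoSens HaCaT cells, 1,500/well, preincubated 5 h, then exposed to compounds in DMSO for 23 h at 37 C/5% CO2. Viability read as CellTiter-Fluor fluorescence after 1 h, in the same wells as the ARE-luciferase read.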
On the technique in general: In qHTS, concentration-response curves come from the screen itself.
With `CC(C)OCC1CO1` (centres undefined), the Potency result was “inactive”. Still for that read-out and setting: for `CCCCCCC(CO)CCCC` (centres undefined) the value was “inactive”; for `S=C(SSSSSSC(=S)N1CCCCC1)N1CCCCC1`, 0.134 µM (active); for `CO[Si](CCCS)(OC)OC`, “inactive”. On the same count and under the same terms, for `NC(=O)C(=O)N/N=C/c1ccc([N+](=O)[O-])o1` the value was “inactive”. On the same count and under the same terms, then `O=C(CCCN1CCC(O)(c2ccc(Br)cc2)CC1)c1ccc(F)cc1`, with “inactive”. In the case of `CC(C)OC(=O)C(C(=O)OC(C)C)=C1SC=CS1`, the Potency entry was “inactive”.

In the case of `O=S(O)O`, the activity change, negative = cytotoxicity was -0.591% [at 19 µM]. For `COc1cc(C(=O)NS(=O)(=O)c2ccccc2C)ccc1Cc1cn(C)c2ccc(NC(=O)OC3CCCC3)cc12`, the Potency result was “inactive”. Still for that read-out and setting: then `O=C1O[C@@H]2[C@@H](O)[C@H](O)O[C@@H]2[C@H]1O`, with “inactive”; and `CCc1ccc(CC)cc1`, with “inactive”; and `CC(C)(C)N(CCO)CCO`, with “inactive”.

On to `O=CCCc1ccccc1`, for which the Potency result is “inactive”. Same read-out and setting: for `Cc1oc(-c2ccccc2)nc1CCC(=O)c1ccc(CC2SC(=O)NC2=O)cc1` (centres undefined) the value was “inactive”. With `CCCCNc1ccc(NCCCC)c2c1C(=O)c1ccccc1C2=O`, the activity change, negative = cytotoxicity is -4.75% [at 19 µM]. On to `O=C(O)c1ccncc1`, for which the Potency result was “inactive”. The same measure, in the same setting: for `Clc1cc(Cl)c(-c2c(Cl)c(Cl)cc(Cl)c2Cl)cc1Cl` the value was “inactive”.

Consider `CC(=O)N(CC(O)CN(C(C)=O)c1c(I)c(C(=O)NCC(O)CO)c(I)c(C(=O)NCC(O)CO)c1I)c1c(I)c(C(=O)NCC(O)CO)c(I)c(C(=O)NCC(O)CO)c1I` (centres undefined), for which the Potency result is “inactive”. Take `CCCCCCCCCCCCS(=O)(=O)Cl`: the activity change, negative = cytotoxicity is -5.52% [at 19 µM]. On to `CCNC(=O)N1CCN(CCCC(c2ccc(F)cc2)c2ccc(F)cc2)CC1`, for which the Potency result is “inactive”. Turning to `CC/C=C\CCOC(=O)c1ccccc1`, the Potency result was “inactive”. Turning to `CCc1cc(Cc2cc(CC)cc(C(C)(C)C)c2O)c(O)c(C(C)(C)C)c1`, the Potency is 13.7 µM (active). Turning to `CCC1=C(C)CN(C(=O)NCCc2ccc(S(=O)(=O)NC(=O)NC3CCC(C)CC3)cc2)C1=O` (centres undefined), the Potency result was “inactive”. On the same count and under the same terms, then `CCOC(=O)C1=C(C)NC(C)=C(C(=O)OC)C1c1cccc(Cl)c1Cl` (centres undefined), with “inactive”; and `Clc1ccnc(Cl)n1`, with “inactive”; and `OCC(CO)(CO)COCC(CO)(CO)CO`, with “inactive”. On the same count and under the same terms, for `OCc1ccccn1` the value was “inactive”; for `CCOC(=O)/C=C/C(=O)O`, “inactive”; for `CCCCC`, “inactive”. For the molecule `Cc1ccc2c(c1)c1c3n2CCNC3CCC1` (centres undefined), the Potency entry is “inactive”. On the same count and under the same terms, for `CCOc1ccccc1N` the value was “inactive”; for `CC(C(=O)O)c1ccc(C(=O)c2ccccc2)s1` (centres undefined), “inactive”.

For the molecule `CCCCCCC(=O)OCC`, the Potency result was “inactive”. Consider `NS(=O)(=O)c1cc(C(=O)NN2C[C@H]3[C@H]4CCC(C4)[C@H]3C2)ccc1Cl`, for which the Potency entry is “inactive”. On the same count and under the same terms, for `CC1(C)S[C@@H]2[C@H](NC(=O)C(C(=O)O)c3ccccc3)C(=O)N2[C@H]1C(=O)O` (some centres undefined) the value was “inactive”; for `CC(CC(C#N)(c1ccccc1)C(C)C)N(C)C` (centres undefined), “inactive”; for `O=P(O)(O)C(O)(Cc1cccnc1)P(=O)(O)O`, “inactive”. On the same count and under the same terms, then `C=CCCCC`, with “inactive”.

Consider `CCCCCCCC1CCCC1=O` (centres undefined), for which the Potency result is “inactive”.

The next assay concerns the target Gonadotropin-releasing hormone receptor (Homo sapiens) (UniProt P30968). Put plainly: Human gonadotropin-releasing hormone receptor (GnRHR) small molecule agonists, calcium flux assay in GnRHR-HEK293 cells (AID 1920063; calls by dose curve; note: nearly all actives have a fitted effect of over 35% in size). Conditions: calcium flux fluorescence, agonist mode; series mostly up to 57.6 µM. The procedure, abridged: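 HEK293 cells stably expressing human GnRHR were dye-loaded for 1 h at 37 C. Compound was added in agonist mode and fluorescence (Ex/Em 480/540) recorded kinetically for 3 min. Fifteen concentrations, triplicates.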
On the technique in general: A change in cytosolic calcium serves as a functional read-out for many receptors and channels.
Regarding `CC(C)OCC1CO1` (centres undefined), the Potency entry is “inactive”. Same read-out and setting: for `CCCCCCC(CO)CCCC` (centres undefined) the value was “inactive”.

`S=C(SSSSSSC(=S)N1CCCCC1)N1CCCCC1`: the activity change is 9.84% [at 11.8 µM, stronger effect = higher value]. For the molecule `CO[Si](CCCS)(OC)OC`, the Potency entry is “inactive”. The same measure, in the same setting: for `O=C(CCCN1CCC(O)(c2ccc(Br)cc2)CC1)c1ccc(F)cc1` the value was “inactive”; for `CC(C)OC(=O)C(C(=O)OC(C)C)=C1SC=CS1`, “inactive”. `O=S(O)O`: the activity change was -0.296% [at 11.8 µM, stronger effect = higher value]. Turning to `COc1cc(C(=O)NS(=O)(=O)c2ccccc2C)ccc1Cc1cn(C)c2ccc(NC(=O)OC3CCCC3)cc12`, the Potency entry is “inactive”. Same read-out and setting: then `O=C1O[C@@H]2[C@@H](O)[C@H](O)O[C@@H]2[C@H]1O`, with “inactive”; and `CCc1ccc(CC)cc1`, with “inactive”; and `CC(C)(C)N(CCO)CCO`, with “inactive”. Same read-out and setting: for `O=CCCc1ccccc1` the value was “inactive”.

With `CCCCNc1ccc(NCCCC)c2c1C(=O)c1ccccc1C2=O`, the activity change is -0.141% [at 11.8 µM, stronger effect = higher value]. As to `Clc1cc(Cl)c(-c2c(Cl)c(Cl)cc(Cl)c2Cl)cc1Cl`, the Potency entry was “inactive”. The same measure, in the same setting: then `CC(=O)N(CC(O)CN(C(C)=O)c1c(I)c(C(=O)NCC(O)CO)c(I)c(C(=O)NCC(O)CO)c1I)c1c(I)c(C(=O)NCC(O)CO)c(I)c(C(=O)NCC(O)CO)c1I` (centres undefined), with “inactive”. In the case of `CCCCCCCCCCCCS(=O)(=O)Cl`, the activity change was 1.68% [at 11.8 µM, stronger effect = higher value]. As to `CCNC(=O)N1CCN(CCCC(c2ccc(F)cc2)c2ccc(F)cc2)CC1`, the Potency result was “inactive”. The same measure, in the same setting: then `CC/C=C\CCOC(=O)c1ccccc1`, with “inactive”; and `CCc1cc(Cc2cc(CC)cc(C(C)(C)C)c2O)c(O)c(C(C)(C)C)c1`, with “inactive”. In the case of `CCC1=C(C)CN(C(=O)NCCc2ccc(S(=O)(=O)NC(=O)NC3CCC(C)CC3)cc2)C1=O` (centres undefined), the Potency entry was “inactive”. As to `CCOC(=O)C1=C(C)NC(C)=C(C(=O)OC)C1c1cccc(Cl)c1Cl` (centres undefined), the Potency result is “inactive”. The same measure, in the same setting: then `Clc1ccnc(Cl)n1`, with “inactive”; and `OCC(CO)(CO)COCC(CO)(CO)CO`, with “inactive”; and `OCc1ccccn1`, with “inactive”. Same read-out and setting: for `CCOC(=O)/C=C/C(=O)O` the value was “inactive”; for `CCCCC`, 38.3 µM (active). The same measure, in the same setting: for `CCCCCCC(=O)OCC` the value was “inactive”. Consider `CC1(C)S[C@@H]2[C@H](NC(=O)C(C(=O)O)c3ccccc3)C(=O)N2[C@H]1C(=O)O` (some centres undefined), for which the Potency result was “inactive”. On the same count and under the same terms, for `O=P(O)(O)C(O)(Cc1cccnc1)P(=O)(O)O` the value was “inactive”; for `C=CCCCC`, “inactive”.
